# Experimental data taken from publication PMC6212790, “How bacterial xenogeneic silencer rok distinguishes foreign from self DNA in its resident genome”.
# The full ranking holds about 33,000 sequences; the median of “e-score” is about -0.037, and the highest 2% start at about 0.34. What follows is part of a selection rich in the highest values, with near analogues and random picks from the rest.
# Target: T1, GST-Rok (full length) (Bacillus subtilis subsp. subtilis str. …, UniProt O34857 1-191)
# T1 sequence: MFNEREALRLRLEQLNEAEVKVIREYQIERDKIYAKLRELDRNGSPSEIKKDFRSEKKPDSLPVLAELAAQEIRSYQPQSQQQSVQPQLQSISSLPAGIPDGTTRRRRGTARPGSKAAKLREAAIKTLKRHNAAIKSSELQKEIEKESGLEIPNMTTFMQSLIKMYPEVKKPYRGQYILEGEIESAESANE
# Experiment: protein binding microarray; Rok is a gene silencer of Bacillus subtilis; high values mean tight binding
# Conditions: protein: recombinant; tags: GST (pTH5325, pDEST15-Magic modified); dsDNA, one strand shown
# Method in brief: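 Each has a 25-mer constant primer and a 35-mer variable part from a de Bruijn sequence of order 10, covering every non-palindromic 8-mer at least 32 times (palindromic 16). Preference for each 8-mer is given as a rank-based, unitless enrichment score (E-score). Its range runs from 0.5 (most favored) to −0.5 (most disfavored).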
row,Sequence,binding signal [E-score]
1,CCATGTAC,0.193
2,GAGATTGA,0.0297
3,GATCAGAA,0.11
4,CTACTGTA,0.343
5,GGTAGTAC,0.339
6,GCTAGACA,0.0674
7,TATATATA,0.477
8,GATTACTA,0.2
9,AAATATCA,0.271
10,GTATTAGA,0.22
11,AGTATTTG,0.31
12,ACCATGCT,-0.182
13,GTCTACTA,0.261
14,GTAGATAC,0.359
15,AGTAGCGA,0.181
16,TAGCGTAA,0.144
17,AGCTATAT,0.337
18,ATTGGCTC,-0.0706
19,AACTTTCG,-0.0406
20,ACTATCTC,0.128
21,CGATAGTA,0.384
22,GAATGTAA,0.21
23,ACCGGTAA,0.255
24,ATAGTTTA,0.346
25,TAGTACCA,0.166

row,Sequence,binding signal [E-score]
1,CCAGGAGC,-0.14
2,AAAACCTA,0.255
3,GGATAGTA,0.208
4,CTTTACGC,0.177
5,ACTTATAT,0.332
6,ACCTTACT,0.101
7,CAATAATA,0.352
8,AACCTAAA,0.102
9,TAATACTA,0.419
10,CTTTACGA,0.0116
11,ACGAGCTA,-0.107
12,TAGGTTCA,0.128
13,AAAGCATT,-0.0355
14,AATTATAA,0.361
15,AGTAGTGC,0.0725
16,TACATATA,0.347
17,ATATAGTG,0.274
18,AATAACCT,0.0317
19,GTTAGAAC,0.0808
20,ACCGCACT,0.0535
21,AGACGCTG,-0.151
22,CATGATCC,0.0194
23,ATCGATAG,0.361
24,CTCTACAC,0.0962
25,GTGTAGTA,0.379

row,Sequence,binding signal [E-score]
1,ATACTATA,0.396
2,CATACAAA,0.288
3,GCATTAGA,0.129
4,ACTAATCA,0.154
5,CCAAACGA,0.042
6,ATAAACTG,0.175
7,CTGGTAAC,0.176
8,TAGTTTGA,0.347
9,GATACCTA,0.34
10,GGTAGGAC,0.0568
11,GGACTATA,0.0812
12,GATATTAA,0.365
13,ACCTACAT,0.271
14,GCAACTAC,0.308
15,ATATAATG,0.303
16,ACAGCTCT,-0.118
17,ACCGGACT,-0.00817
18,GAAGTTGC,0.0518
19,ACTTACAA,0.176
20,GACTTATA,0.257
21,ACATAGAC,0.0568
22,CGGTAGGA,0.281
23,AGGTAGGC,-0.115
24,CATATAGG,0.175
25,CTACTAAA,0.357

row,Sequence,binding signal [E-score]
1,CGCTTTTC,0.046
2,CATTGACA,0.0572
3,GAAGCTAC,0.323
4,TACTTCTA,0.36
5,GCAGTATA,0.275
6,ATTAAGAC,-0.0587
7,ATTACTAA,0.357
8,CTACAACA,0.343
9,ATATACTG,0.391
10,TTAGATAA,0.251
11,CGACTGAC,0.00526
12,ATTATACG,0.381
13,AAACCTAA,0.124
14,GCATGGAA,-0.193
15,CTGTACCA,-0.0416
16,AATGCACG,-0.0533
17,GCCGTTAA,-0.0418
18,CTAACATA,0.186
19,CAGTTTCA,-0.0996
20,ATGTCGGC,0.0255
21,AGGTGTCA,-0.0859
22,GGAGTTTA,0.0513
23,CCTAGTCG,-0.13
24,CAGGAGAA,-0.111
25,AGATAATG,0.225

row,Sequence,binding signal [E-score]
1,ACTAAATA,0.3
2,CATTTGCG,-0.059
3,AACATTAA,0.133
4,AAACCAAA,-0.0651
5,AATAGAAC,0.0621
6,CACCTAAA,0.131
7,AATGGGTA,0.289
8,ACCTTATC,0.155
9,AATTGGTA,0.339
10,AATAGTAT,0.292
11,AGTAGGTC,0.069
12,GCATGTCA,-0.0408
13,AGCTAGAA,0.329
14,GTTAGGTA,0.191
15,AGACTATA,0.286
16,CTAACTAC,0.397
17,CAAATCTC,0.0513
18,CAATGGTA,0.322
19,AATAGCTG,0.206
20,GGTAGGTA,0.304
21,ATATTCAT,0.319
22,CTTCACAA,0.035
23,ACTACTCG,0.187
24,CTATACAA,0.296
25,CTACAATA,0.291

row,Sequence,binding signal [E-score]
1,TAGTTTCA,0.392
2,AGGAATTC,-0.159
3,AGATAGTA,0.347
4,CAGCTGTA,0.0605
5,GGCTTTAC,0.00573
6,ACGGTCTG,-0.0535
7,CGAGGCCA,-0.199
8,GTACTACA,0.314
9,ATATACTA,0.409
10,GAGAACAA,-0.119
11,ATCTACAG,0.26
12,CCGGTCGA,-0.102
13,AGAATGTA,0.201
14,CAAATATC,0.285
15,CAACTTAC,0.216
16,ATTAGATC,0.293
17,AGTATACC,0.164
18,AATGTAGA,0.389
19,ACTGTTCT,0.0222
20,ACGTGGGC,-0.0245
21,ACGCGAAA,-0.0244
22,ATTAATCA,0.232
23,TTTATAAA,0.367
24,AAGGTAGT,0.354
25,AGACTATC,0.0106

row,Sequence,binding signal [E-score]
1,AACGTTAC,-0.0148
2,GAGTAGTA,0.311
3,ATTATACC,0.269
4,AGCCAAAT,0.0925
5,CAAATCTA,0.377
6,GATGTAGC,0.0838
7,ATTCGTTA,0.228
8,AATTGTAC,0.341
9,CATATATC,0.25
10,CAAACCAG,-0.185
11,CTTACTCA,-0.0171
12,AATATATT,0.41
13,CAAAGTTA,0.0253
14,GTACGGTA,0.232
15,GCTACTAC,0.198
16,CGAACTAG,0.319
17,CGCGACAG,0.0354
18,AAAACTAA,0.254
19,CATTAGCA,-0.0362
20,GAATGTAC,0.303
21,CAGAGCTC,-0.162
22,AAGTGGTC,-0.0764
